Measured values reported in PubChem BioAssay AID488789 (Broad Institute, 2010).
Entries with a potency or affinity are not part of this list. Results filed as inconclusive are left out.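 How the source made its calls: active means samples whose fitted half-maximal inhibition concentration is no more than ten times the top valid dose tested; inconclusive means flat response between -70 and -30, or invalid curve fit; inactive means flat within 30 of zero, potency above limit, or signal rising.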

target: Trypsin (Sus scrofa) (UniProt P00761); experiment: porcine trypsin inhibitors, dose response, selectivity assay for Rce1 protease inhibitor project, biochemical, quenched peptide fluorescence, cherry-pick (AID 488789); details: quenched peptide cleavage fluorescence; series mostly up to 10 µM; activity change, negative = inhibition: at the top concentration
Sequence (P00761 whole entry, looked up): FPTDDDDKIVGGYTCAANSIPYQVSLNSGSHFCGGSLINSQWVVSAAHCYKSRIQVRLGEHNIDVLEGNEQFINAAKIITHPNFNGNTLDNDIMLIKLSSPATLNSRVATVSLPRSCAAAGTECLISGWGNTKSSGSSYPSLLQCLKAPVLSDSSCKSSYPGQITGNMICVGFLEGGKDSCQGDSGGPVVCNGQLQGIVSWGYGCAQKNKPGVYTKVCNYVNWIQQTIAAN

Activity change, negative = inhibition, inactive:
O=C(CCNC(=O)N1CC(=O)Nc2ccccc21)NCCc1cccc(F)c1 6.18%, Cc1ccc(S(=O)(=O)Nc2ccccc2C(=O)NCC2CCCO2)cc1 (configuration not stated) -0.29%, Cc1ccccc1NS(=O)(=O)c1ccc(C(=O)NCC(c2ccccc2)N(C)C)cc1 (configuration not stated) 8.17%, Cc1nn(CCC(=O)O)c2nc(-c3cccnc3)cc(C(F)(F)F)c12 9.33%, CC(C)c1c(C(=O)N/N=C/c2cccc3ccccc23)nnn1-c1nonc1N 21.5%, CC(C)N1CCN(Cc2ccc(OCc3ccccc3)cc2)CC1CCO (configuration not stated) 13.1%, CCCCCCCCCCOC(=O)Cn1c(COc2ccc(C)cc2)[n+](C)c2ccccc21 0.202%, CCN(CC)CCCN(Cc1cc2cc3c(cc2[nH]c1=O)OCO3)C(=S)NCCCN(C)C -25%, O=C(CCNS(=O)(=O)c1ccc2[nH]c(=O)oc2c1)NCc1ccccc1 8.03%, COC(=O)c1nc(N)sc1-c1ccc(Cl)c(Cl)c1 -6.59%, COc1ccc(-c2oc3ncn(Cc4ccco4)c(=N)c3c2-c2ccc(OC)cc2)cc1 -23.5%, CCCCOc1ccc(-c2cc(C(F)(F)F)c(C#N)c(SCC(=O)O)n2)cc1 40.4%, COc1cc2c(cc1OC)C(C)=NC1(CCCCC1)C2 -10.1%, CCC1(c2ccccc2)NC(=O)N(CC(=O)Nc2ccc3c(C)cc(=O)oc3c2)C1=O (configuration not stated) 9.62%, CCC(C)(C)c1ccc(OCCCC[n+]2cccc(C)c2)c(C(C)(C)CC)c1 15.5%, CCSc1nc2c(c(=O)[nH]1)C(c1ccccn1)C1=C(CC(C)(C)CC1=O)N2 (configuration not stated) 11.7%, CCCN(CCC)CCNC(=O)c1cc2c(-c3ccccc3F)nn(C)c2s1 10.6%, O=[N+]([O-])c1cc(S(=O)(=O)N2CCCC2)ccc1NN=C1CCCCC1 6.92%, COCCCNC(=S)NCCNc1nc2cc(C)cc(C)c2cc1C#N 1.37%, CCOC(=O)c1ccc(NC(=O)N2CCN(Cc3ccccc3)CC2)cc1 0.748%, COc1ccc(CN2CCN(C(c3ccc(F)cc3)c3ccc(F)cc3)CC2)c(OC)c1OC 5.69%, CCOc1ccc(-c2c(C(=O)N/N=C/c3cccs3)nnn2-c2nonc2N)cc1 -4.32%, COC(=O)c1ccccc1NC(=O)NCc1cccnc1 -11.2%, Cc1cc(C)n(Cc2ccc(NC(=O)c3ccc(COc4ccccc4Br)cc3)cc2)n1 1.54%, Cc1nc(N2CCOCC2)c2cc(-c3ccccc3)sc2n1 7.9%, COc1ccccc1NC(=O)Cc1nnc(SCC(=O)Nc2nccs2)n1C 13.3%, COc1ccccc1C1=NN(C2=NN=C(N)Cc3ncnn32)C(O)(C(F)(F)F)C1 (configuration not stated) -8.08%, O=C(O)CCc1ccc(-c2cccs2)n1Cc1ccco1 16.1%, O=c1c(-c2ccccc2)c(O)c2ccccc2n1-c1ccccc1 11.5%, CN1C(=O)/C(=C/c2cccc(Cl)c2)Sc2ccc(C(=O)N3CCOCC3)cc21 12.6%, COc1ccc(-c2cn3ccccc3n2)cc1[N+](=O)[O-] 1.24%, C=C(C)C1(O)OC(=O)C=C1OC (configuration not stated) 12.6%, O=C(O)c1ccc(N/N=C/c2ccc(-c3ccccc3Cl)o2)cc1 0.708%, CCN(Cc1ccccc1)S(=O)(=O)c1ccc(C(=O)N(CCCN(C)C)c2nc3cc(C)cc(C)c3s2)cc1 1.82%, O=C(COC(=O)c1ccc(S(=O)(=O)N2CCCC2)cc1)NCc1ccccc1 14.1%, Cc1cc2cc(C(=O)N3CCc4c([nH]c5ccccc45)C3c3ccccn3)ccc2o1 (configuration not stated) 3.48%, COc1ccc(NS(=O)(=O)c2ccc3oc(=O)c4[nH]c(=O)c(=O)n(C)c4c3c2)cc1 20.9%
